Screens deposited in PubChem by several laboratories.
In the library only some 1.2% were active in any assay of this set; here they are far more common.
SRC3 inh: human NCOA3 inhibition; HEK293 GAL4-SRC3 luciferase reporter, luminescence; inhibition, % at 3.6 µM; 360,000 compounds, 0.17% hits; AID 588352;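 active means inhibition above a per-campaign cutoff, the mean of all compounds plus 3 SD, cut at about 60% in these data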;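 further: 0% = DMSO-treated cells and 100% = gossypol-treated cells at 36 µM; higher means less SRC3-driven luciferase light from the GAL4 reporter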
NCOA2 inhibitor: inhibits human steroid receptor coactivator 2; Q15596; HEK293 GAL4-SRC2 luciferase reporter, luminescence; inhibition, % at 9 µM; 370,000 compounds, 0.17% hits;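 active means inhibition above the mean inhibition of all tested compounds plus 3 SD, set per campaign, cut at about 52% in these data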;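 further: 0% = DMSO treated cells and 100% = cells given Gossypol at 36 µM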
NR5A2 inv ag: NR5A2 inverse agonism in reporter assay; O00482; HEK293T StAR-luciferase reporter, LRH-1 transfected, 24 h; inhibition, % at 3.6 µM; 360,000 compounds, 0.13% hits; AID 602396;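 active means inhibition above the mean inhibition of all tested compounds plus 3 SD, cut at about 73% in these data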;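 further: 0% = DMSO wells and 100% = reporter-only cells lacking LRH-1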
Target sequence (O00482 whole entry, looked up): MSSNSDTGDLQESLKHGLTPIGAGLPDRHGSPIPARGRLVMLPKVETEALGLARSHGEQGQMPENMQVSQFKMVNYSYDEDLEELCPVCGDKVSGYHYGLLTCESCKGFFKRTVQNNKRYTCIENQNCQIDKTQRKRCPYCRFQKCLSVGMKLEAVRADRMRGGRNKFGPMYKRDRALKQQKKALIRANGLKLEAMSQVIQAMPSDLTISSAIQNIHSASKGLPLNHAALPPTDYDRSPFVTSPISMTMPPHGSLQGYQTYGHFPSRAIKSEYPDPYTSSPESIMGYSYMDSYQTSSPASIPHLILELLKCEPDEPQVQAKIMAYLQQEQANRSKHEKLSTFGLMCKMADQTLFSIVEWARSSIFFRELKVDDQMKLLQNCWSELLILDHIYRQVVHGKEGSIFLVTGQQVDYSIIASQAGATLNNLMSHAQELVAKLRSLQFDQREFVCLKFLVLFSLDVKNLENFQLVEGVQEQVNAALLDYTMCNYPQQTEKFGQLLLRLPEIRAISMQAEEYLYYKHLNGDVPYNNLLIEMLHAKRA
COUP-TFII inh: blocks human COUP-TFII nuclear receptor | P24468 | HEK293T NGFI-A luciferase reporter, luminescence | inhibition, % at 8.6 µM | 370,000 compounds, 0.7% hits | AID 686940;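 active means inhibition above a per-plate cutoff, mean inhibition of test wells between control levels plus 3 SD, cut at about 38% in these data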;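 further: cells cotransfected with COUP-TFII expression vector driving the NGFI-A reporter; 0% = median of COUP-TF2 test wells and 100% = reporter-only cells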
SRC1 inh: human NCOA1 inhibition | Q15788 | HEK293 GAL4-SRC1 luciferase reporter, luminescence | AID 588354 | 360,000 compounds, 0.12% hits | inhibition, % at 3.6 µM;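 active means inhibition above the campaign mean plus 3 SD, with each screening campaign given its own cutoff, cut at about 60% in these data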;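 further: 0% = DMSO treated cells and 100% = gossypol at 36 µM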
Gli-Sufu block: Gli-Sufu pathway antagonism; Sufu-KO-LIGHT fibroblasts, Gli luciferase reporter luminescence; 340,000 compounds, 0.74% hits; inhibition, % at 5 µM;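 active means inhibition above about 55%, limit read from the data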;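 further: 0% = DMSO-treated cells and 100% = wells with medium but no cells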
Gal4-VP16 ctr: VP16 inhibition counter-screen for COUP-TFII; inhibition, % at 8.5 µM; shares compounds with COUP-TFII inh; AID 687007; HEK293 Gal4-VP16 luciferase reporter, luminescence; 2,500 compounds, 25% hits; in the data active means inhibition above about 13%
NR2F2 inh conf: confirmation of human COUP-TFII (NR2F2) inhibitors; shares compounds with COUP-TFII inh; HEK293 NGFI-A luciferase reporter, luminescence; inhibition, % at 8.5 µM; 2,500 compounds, 45% hits; AID 687008;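 active means mean inhibition over three repeats above a set limit taken from the earlier primary screen, cut at about 38% in these data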;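 further: 100% = cells given the luciferase reporter alone without the COUP-TF2 vector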
* hit, by the source's call; nt = not tested or not shown.

SMILES	SRC3 inh	NCOA2 inhibitor	NR5A2 inv ag	COUP-TFII inh	SRC1 inh	Gli-Sufu block	Gal4-VP16 ctr	NR2F2 inh conf
Cc1nc(-c2ccc(C(=O)Nc3cccc(F)c3)cc2)cs1	-20.0	23.9	-27.7	55.8*	-7.7	-29.8	-104.2	-0.1
CC1(C(=O)NCc2cccnc2)Cc2c(-c3cccc(C(F)(F)F)c3)ccnc2O1 (stereo not drawn)	-26.4	5.9	-2.4	38.6*	0.8	nt	-7.8	6.7
CCOC(=O)c1c(NC(=O)C(=O)N/N=C/c2ccccc2OC)sc2c1CCCCC2	2.0	-6.0	-24.1	22.1	11.2	-3.0	nt	nt
COc1ccccc1NS(=O)(=O)c1cc(NC(=O)c2ccc(Cl)nc2)ccc1Cl	39.6	17.9	38.2	68.0*	23.0	20.7	15.4*	59.8*
O=S1(=O)N[C@@H](Cc2ccccc2)COc2cccc(N3CCCC3)c21	nt	18.1	nt	2.6	nt	nt	nt	nt
COc1ccc2c(c1)C(C)=CC(C)(C)N2S(=O)(=O)c1ccc(NC(C)=O)cc1	14.2	28.0	36.2	-30.9	0.6	47.3	nt	nt
CC(C)(C)c1ccc(Oc2ccc(NC(=O)C3CC=CCC3C(=O)O)cc2)cc1 (stereo not drawn)	18.7	78.3*	50.1	90.9*	4.2	-4.7	15.1*	-0.8
CC1(Cc2ccc3ccccc3n2)C(=O)Nc2ccc(OC(F)(F)F)cc21 (stereo not drawn)	-1.2	14.0	15.6	90.0*	-1.4	nt	0.2	10.3
COc1ccc(C(=O)Nc2ccc(Cl)c(S(=O)(=O)Nc3ccccc3OC)c2)cc1	17.3	24.7	19.9	63.4*	15.4	18.6	9.3	66.7*
C/C(=N\NC(=O)c1ccccc1[N+](=O)[O-])c1c(O)cc(C)oc1=O	23.5	-1.9	3.3	-5.8	-8.3	-0.7	nt	nt
C=CCN(C(=O)CSc1nc2[nH]ncc2c(=O)n1-c1ccccc1OC)c1ccccc1	2.0	16.8	-8.7	41.7*	-9.7	3.5	-6.0	-3.0
O=C(Nc1ccc(Oc2cccnc2)cc1)C1CCN(Cc2cccc(Cl)c2)CC1	22.6	17.6	18.6	38.4*	6.6	16.9	13.2*	19.7
Nc1ccn([C@@H]2O[C@H](C(=O)N[C@H](Cc3ccccc3)C(=O)N3CCN(CC(=O)N4CCCC4)CC3)[C@@H](O)[C@H]2O)c(=O)n1	nt	4.4	nt	-0.2	nt	nt	nt	nt
COc1ccc2c(c1)c(/C=C/c1cc[n+](C)cc1)cn2C	7.9	-18.4	0.8	14.1	6.8	-0.4	nt	nt
COc1ccc(C2OCCNC3C2C(=O)N(Cc2ccc(OC)cc2OC)C3Cc2ccccc2)cc1 (stereo not drawn)	nt	nt	nt	7.6	nt	nt	nt	nt
CCOC(=O)C1=CCN(S(=O)(=O)c2ccccc2Br)C1c1ccc(Cl)cc1 (stereo not drawn)	nt	12.9	nt	8.5	nt	nt	nt	nt
O=C(COc1ccc(Cl)cc1)Nc1ccc(N2CCN(C(=O)c3ccco3)CC2)cc1	24.2	4.6	10.7	52.1*	12.3	24.0	-1.1	34.9
C[C@H](CO)N1C[C@H](C)[C@@H](CN(C)C(=O)Cc2cccnc2)Oc2ncc(C#CCc3ccccc3)cc2C1=O	nt	0.1	nt	-5.1	nt	nt	nt	nt
COc1ccc(/C=C2/CSC/C(=C/c3ccc(OC)c(OC)c3)C2=O)cc1OC	-5.1	-10.3	64.0	73.1*	-23.0	-6.0	57.3*	96.8*
CC(C)CC1(C(=O)NCCc2c[nH]c3ccccc23)C=CCN1C(=O)c1ccccc1 (stereo not drawn)	-6.6	11.1	-3.5	-12.1	-4.8	-6.1	nt	nt
Clc1ccc(-c2cn3nc4c(nc3n2)CCCC4)cc1	-76.4	-39.1	-100.6	-33.8	-90.3	-27.5	nt	nt
Fc1ccccc1CNc1ncnc2sccc12	27.3	27.1	32.7	48.3*	22.5	11.8	9.9	41.2*
O=C(COC(=O)CCc1c[nH]c2ccccc12)Nc1ccccc1	7.2	-8.4	-2.9	63.1*	-6.3	-4.2	2.0	4.3
O=S1(=O)c2ccc(N3CCSCC3)cc2Oc2ccccc2CN1Cc1cn(Cc2ccccc2C(F)(F)F)nn1	nt	6.7	nt	13.9	nt	nt	nt	nt
COc1ccccc1Cc1c(-c2ccc(F)cc2)nc2c3ccccc3ccn12	nt	-13.4	nt	6.7	nt	nt	nt	nt
SMILES	SRC3 inh	NCOA2 inhibitor	NR5A2 inv ag	COUP-TFII inh	SRC1 inh	Gli-Sufu block	Gal4-VP16 ctr	NR2F2 inh conf
C=CC[C@@H]1NN2C(=O)[C@@H](C)[C@@H]3c4ccccc4C=NN3[C@@H]2c2ccccc21	nt	-7.8	nt	10.3	nt	nt	nt	nt
C[C@H]1COc2cccc(NCCO)c2S(=O)(=O)N1	nt	9.2	nt	4.1	nt	nt	nt	nt
CCN(CC)S(=O)(=O)c1ccc(NC(=O)c2ccc(CN3CCOCC3)cc2)cc1	18.9	8.4	43.5	70.8*	12.2	9.5	7.8	64.2*
COc1ccc(NC(=O)C2Cc3c(-c4ccccc4Oc4ccccc4)ccnc3O2)cn1 (stereo not drawn)	5.1	-11.1	-0.8	30.4	17.5	nt	nt	nt
CC[n+]1c(/C=C2\Sc3ccccc3N2C)ccc2cccc(C)c21	55.1	-55.8	83.6*	79.5*	29.4	86.9*	13.5*	78.1*
CCN(CC)S(=O)(=O)c1cccc(C(=O)N/N=C/c2cc(OC)c(O)c(OC)c2)c1	8.0	-35.9	-7.7	8.6	-6.7	6.0	nt	nt
CSc1ccc(Cn2c(C)c(C(=O)NCc3ccc(C(C)C)cc3)sc2=O)cc1	2.6	1.9	-6.3	-1.0	2.3	nt	nt	nt
CCOc1cccc(/C=N/NC(=S)Nc2ccccc2[N+](=O)[O-])c1O	80.0*	59.9*	79.2*	81.7*	84.2*	53.8	5.2	67.2*
Cc1ccccc1OCCCCn1cnc2ccccc21	-10.5	7.0	19.8	38.9*	11.8	42.4	-15.7	17.2
CC1(C)CC(=O)N(c2cccc(Cl)c2)C(=O)C1	18.8	7.7	17.9	-1.4	-0.4	9.7	nt	nt
COc1ccccc1NS(=O)(=O)c1cccc(-n2c(O)c(C=Nc3ccccc3C(=O)O)c3ccccc3c2=O)c1	29.1	3.3	17.3	39.2*	11.0	3.9	-8.5	45.5*
CC(=O)Nc1ccc(NC(=O)COc2ccc(-c3ccc(C#N)cc3)cc2)cc1	9.7	16.5	11.2	9.1	1.6	16.6	nt	nt
Cc1ccc(-c2csc(NC(=O)C3CCN(S(=O)(=O)c4cccs4)CC3)n2)cc1	26.5	-0.4	41.8	69.3*	23.4	2.2	-6.1	49.6*
COc1cc(NC(=O)c2cccs2)c(C(=O)OCC(=O)c2cc(C)n(-c3ccc(F)cc3)c2C)cc1OC	43.8	13.2	-13.6	19.9	-1.9	19.3	nt	nt
Cc1ccc2[nH]cc(/C=C/c3cc[n+](C)cc3)c2c1	57.5	-6.5	67.3	42.9*	39.0	25.9	7.4	31.7
CCN1/C(=C/c2sc(-c3ccccc3C)c[n+]2C)Sc2ccccc21	79.7*	35.4	90.0*	90.4*	42.5	90.2*	16.2*	86.4*
